PubChem BioAssay (NCATS)
Some of the results follow. Results filed as inconclusive are left out. The source made the active and inactive calls. Calls follow the shape of the dose curve; as a rule, active = well fitted inhibition curve with a large enough effect; inconclusive = small, poorly fitted or top-dose-only effect; inactive = flat fitted curve, though single readings scatter.

Biological target: Flap endonuclease 1 (Homo sapiens) (UniProt P39748)
Experiment: qHTS Assay for the Inhibitors of FEN1: Confirmatory Assay for Cherry-picked Compounds (AID 720498); also: nearly all actives have a fitted effect of over 60% in size
Details: FEN1 flap cleavage, TAMRA/BHQ2 fluorogenic DNA substrate
Text: The major human flap endonuclease FEN1 is an efficient structure-specific enzyme that recognizes and cleaves a 5'-unannealed DNA flap. It belongs to the RAD2 family nucleases, which are involved in DNA metabolism and are highly conserved in prokaryotes and eukaryotes. FEN1 is a key enzyme in DNA replication, repair and maintenance of genomic stability. 5'-flap removal by FEN1 is critical for Okazaki fragment processing during lagging strand DNA synthesis, long-patch base excision repair (LP BER), and regulating or facilitating recombination events. […] Cells from fen1-/- blastocysts show increased apoptotic cell death after ionizing radiation treatment, and chicken cells lacking the fen1 gene are hypersensitive to DNA alkylating agents, e.g. methylmethane sulfonate (MMS) and N-methyl-N'-nitro-N-nitrosoguanidine (MNNG), as well as hydrogen peroxide. […] Elevation of FEN1 in hormone refractory human prostate cancer cells also correlates with resistant to various anticancer agents including ionizing radiation, doxorubicin, paclitaxel and vinblastine. […] This assay is used to confirm the activity of selected compounds against the human Fen1. Inhibition is the desired outcome for this screen. NIH Chemical Genomics Center [NCGC] NIH Molecular Libraries Probe Centers Network [MLPCN] MLPCN Grant: MH092154 Assay Submitter (PI): David Wilson, National Institute of Aging
Three uL of reagents (buffer in column 3 and 4 as negative control and 10 nM FEN1 in columns 1, 2, and 5-48) were dispensed into 1,536-well black solid-bottomed plate. Compounds (23 nL) were transferred via Kalypsys pin tool equipped with 1536-pin array (10 nL slotted pins, V&P Scientific, San Diego, CA). The plates were then incubated for 15 min at room temperature, and 1 uL substrate (50 nM final concentration) were added to start the reaction read twice at 0 min read and 15 min on ViewLux reader equipped with 525 nm excitation and 598 nm emission filters. Throughout the screen, reagent bottle and all liquid lines were chilled and made light-tight to minimize reagent degradation. FEN1 Substrate. All oligodeoxynucleotides were purchased from Biosearch Technologies, Inc., (Novato, CA). Double-stranded DNA substrate containing double flap strands for fluorogenic assay was prepared from three oligodeoxynucleotides: quencher (5'-TCACCCTCGTACGACTCATCCAAAAAAGC - BHQ2), flap (5'-Tamra-GC AAAAAATTTATTCATCAACTGACATCTCCTAC) and template (5'-GT AGGAGATGTCAGTTGATGAATTGAGTCGTACGAGGGTGA-3') strand by annealing. The 5' end of the downstream flap strand was labeled with 6-carboxytetramethyl rhodamine (6-TAMRA) as the fluorophore donor, whereas the 3' end of the quencher flap strand was labeled with a Black Hole Quencher-2 (BHQ-2) as the matching quencher.
Potency is read from the fitted curve at half-maximal effect.

Sequence of Flap endonuclease 1 (Homo sapiens) (P39748 whole entry, looked up): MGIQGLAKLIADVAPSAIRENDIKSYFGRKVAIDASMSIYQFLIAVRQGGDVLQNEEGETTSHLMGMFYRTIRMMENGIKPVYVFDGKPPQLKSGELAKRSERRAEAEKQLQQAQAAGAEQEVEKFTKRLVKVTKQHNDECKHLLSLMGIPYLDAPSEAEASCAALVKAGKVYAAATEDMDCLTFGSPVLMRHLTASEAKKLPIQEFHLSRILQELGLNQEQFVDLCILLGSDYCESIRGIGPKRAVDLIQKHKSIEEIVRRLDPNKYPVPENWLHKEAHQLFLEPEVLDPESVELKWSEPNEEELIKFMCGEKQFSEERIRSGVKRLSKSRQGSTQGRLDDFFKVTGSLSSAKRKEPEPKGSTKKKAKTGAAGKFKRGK

Structure (SMILES)	Potency
CC(=O)OC1CCC2(C)C(=CCC3C4CC(=O)N(O)C(=O)C4(C)CCC32)C1 (configuration not stated)	23.9 µM (active)
COc1nc(N=C(N)N)nc2c(C)cccc12	33.8 µM (active)
CCOc1cccc2c1N[C@@H](c1ccc(C(=O)O)cc1)[C@H]1CC=C[C@@H]21	47.8 µM (active)
Cc1ccc(C(=O)O)cc1-c1ccc(/C=C2\SC(=O)N(CC(=O)Nc3ccc4c(c3)OCO4)C2=O)o1	19 µM (active)
CCc1ccc2nc3sc(C(=O)Nc4nnc(CC)s4)c(N)c3cc2c1	60.1 µM (active)
O=C(CCNC(=O)c1ccccc1)NN=Cc1ccc(Br)o1	84.9 µM (active)
O=C(O)C(c1ccccc1)N1C(=O)/C(=C\c2ccc(-c3cccc(Cl)c3)o2)SC1=S (configuration not stated)	75.7 µM (active)
CN1CCN(CCCNC(=O)c2ccc(/C=C3\Oc4ccccc4N(Cc4ccc(Cl)cc4)C3=O)cc2)CC1	23.9 µM (active)
CCN1CCN(CCNC(=O)c2ccc3c(c2)NC(=O)/C(=C\c2ccc(OC)c(OC)c2)S3)CC1	33.8 µM (active)
COc1cc(NC(=O)COC(=O)c2ccc([N+](=O)[O-])s2)cc(OC)c1OC	6.01 µM (active)
CCN(CC)c1ccc2cc(C(N)=O)/c(=N\NC(=O)c3ccncc3)oc2c1	33.8 µM (active)
CCN1CCN(CCCNC(=O)c2ccc3c(c2)sc2nc(-c4ccc(OC)cc4)cn23)CC1	33.8 µM (active)
O=C(CSc1nc2ccccc2c(=O)[nH]1)Nc1nc(-c2ccc(Br)cc2)cs1	60.1 µM (active)
O=C(COC(=O)c1ccc([N+](=O)[O-])o1)NC12CC3CC(CC(C3)C1)C2	8.49 µM (active)
CN(C)CCNC(=O)c1ccc(Cl)c2cc3ccccc3nc12	13.5 µM (active)
CC(=O)Nc1ccc(Nc2c3ccccc3nc3ccccc23)cc1	30.1 µM (active)
c1ccc2cc3c(NCCN4CCOCC4)ccnc3cc2c1	37.9 µM (active)
COCCNC(=O)Nc1ccc2nc(-c3ccco3)c(-c3ccco3)nc2c1	19 µM (active)
O=[N+]([O-])c1ccc(C=Nc2ccc(Cl)cc2Cl)s1	6.75 µM (active)
COc1ccc2[nH]c3c(C)c4cc[n+](C)cc4c(C)c3c2c1	1.35 µM (active)
COc1ccc(Cc2nnc(NC(=O)Cc3cccs3)s2)cc1	84.9 µM (active)
C=CC1=C(C(=O)O)N2C(=O)[C@@H](NC(=O)/C(=N/OCC(=O)O)c3csc(N)n3)[C@H]2SC1	33.8 µM (active)
